Bioassay records: PubChem BioAssay, National Center for Advancing Translational Sciences (NCATS)
This is a sample that favours compounds with a hit; in the whole collection about 6.9% have one here.
HP1b chromo inh = HTS for Inhibitors of HP1-beta Chromodomain Interactions with Methylated Histone Tails; Chromobox protein homolog 1 (Homo sapiens), P83916; AlphaScreen HP1-beta / biotin-H3K9me3 peptide binding; Potency, µM (titrated, usually from 114 µM), without a hit: top-dose activity change, negative = inhibition, hits mostly inhibitors; actives 0.56% (n = 390,000); AID 540317, 2011; note: nearly all actives have a fitted effect of over 70% in size
Target sequence (P83916 whole entry, looked up): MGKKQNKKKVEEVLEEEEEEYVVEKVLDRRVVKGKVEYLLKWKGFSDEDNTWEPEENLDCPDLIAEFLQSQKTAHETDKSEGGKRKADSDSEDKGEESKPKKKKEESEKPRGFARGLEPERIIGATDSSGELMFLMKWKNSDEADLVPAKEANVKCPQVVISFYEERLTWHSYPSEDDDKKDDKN
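Compound inhibition of the preformed complex between 50 nM HP1-beta and 50 nM biotinylated H3K9me3 peptide was read by AlphaScreen. Buffer was PBS pH 7.4 with 0.01% Tween-20. Incubations ran 30 min at room temperature, with 10 ug/mL donor/acceptor beads.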
JMJD2A Tudor = qHTS Assay for Inhibitors of JMJD2A-Tudor Domain; Potency, µM (top dose mostly 114 µM), without a hit: top-dose activity change, negative = inhibition, usual class: inhibitors; AID 504339, 2011; Lysine-specific demethylase 4A (Homo sapiens), O75164; actives 4.4% (n = 390,000); AlphaScreen JMJD2A-Tudor / H3K4me3 peptide binding; note: % is set by controls: 0 for no effect and ±100 for the full control effect; nearly all actives have a fitted effect of over 50% in size
BAZ2B block = qHTS Assay for Inhibitors of BAZ2B; Bromodomain adjacent to zinc finger domain protein 2B (Homo sapiens), Q9UIF8; AlphaScreen BAZ2B-H3K14Ac peptide displacement; Potency, µM (highest dose often 114 µM), without a hit: at the highest dose activity change, negative = inhibition, most hits filed as inhibitors; actives 4.4% (n = 360,000); AID 504333, 2011; note: % is set by controls: 0 for no effect and ±100 for the full control effect; nearly all actives have a fitted effect of over 60% in size
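BAZ2B (50 nM) with biotin-H3(5-23)K14Ac peptide (50 nM) in PBS pH 7.4, 0.01% Tween-20, preformed 30 min, then compound 30 min at room temperature; top concentration 110uM. AlphaScreen streptavidin donor/nickel chelate acceptor beads (10 ug/mL final), 20 min dark, signal read.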
VDR inhibitor = Inhibitors of the vitamin D receptor (VDR): qHTS; Vitamin D3 receptor (Homo sapiens), P11473; VDR-SRC2-3 peptide fluorescence polarization, 2 h; Potency, µM, inactives show max response, negative = inhibition, usual class: inhibitors; actives 0.93% (n = 400,000); AID 504847, 2011; note: % is set by controls: 0 for no effect and ±100 for the full control effect
Target sequence (P11473 whole entry, looked up): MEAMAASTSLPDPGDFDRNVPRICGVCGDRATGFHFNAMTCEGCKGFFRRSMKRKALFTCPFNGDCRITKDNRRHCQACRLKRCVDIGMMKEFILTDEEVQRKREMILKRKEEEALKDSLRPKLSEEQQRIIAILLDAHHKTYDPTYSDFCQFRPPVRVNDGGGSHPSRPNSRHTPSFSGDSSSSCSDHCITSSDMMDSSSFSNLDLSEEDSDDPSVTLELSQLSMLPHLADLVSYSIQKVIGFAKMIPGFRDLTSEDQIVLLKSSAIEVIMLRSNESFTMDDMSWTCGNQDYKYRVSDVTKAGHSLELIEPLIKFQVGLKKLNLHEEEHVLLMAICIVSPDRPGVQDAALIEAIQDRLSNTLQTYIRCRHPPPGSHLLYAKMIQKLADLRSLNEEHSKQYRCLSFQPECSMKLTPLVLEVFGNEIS
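The screen uses fluorescence polarization to detect compounds that interfere with recruitment of the SRC2-3 coactivator peptide to VDR; plates are read after 2 h at room temperature.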
PLK1 PBD block = qHTS for Inhibitors of PLK1-PDB (polo-like kinase 1 - polo-box domain): Primary Screen; Serine/threonine-protein kinase PLK1 (Homo sapiens), P53350; Plk1 PBD binding of FITC phosphopeptide, fluorescence polarization; Potency, µM, for inactives: max response, negative = inhibition, actives largely listed as inhibitors; actives 2.8% (n = 360,000); note: series mostly up to about 57 µM; % is set by controls: 0 for no effect and ±100 for the full control effect; nearly all actives have a fitted effect of over 65% in size
L3MBTL1 inh = qHTS Assay for the Inhibitors of L3MBTL1; AlphaScreen L3MBTL1–H3K9me1 peptide binding; Potency, µM (highest dose often 57.1 µM), inactives show top-dose activity, negative = inhibition, most hits filed as inhibitors; actives 0.66% (n = 230,000); AID 485360, 2010; note: % is set by controls: 0 for no effect and ±100 for the full control effect; nearly all actives have a fitted effect of over 60% in size
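L3MBTL1 50 nM + b-AHA-H3(1-15)K9me1 75 nM, 30 min RT; compound added, 30 min RT; streptavidin donor/Ni-chelate acceptor beads 10 ug/mL each final, 30 min RT dark; AlphaScreen read.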
Numbers without * were called inactive; u = inconclusive; x = not tested or not shown; [ ] = another dose, or the depositor's remark. Calls come from the whole dose curve; as a rule, active = well fitted curve in the direction sought with a large enough effect; inconclusive = small, poorly fitted or top-dose-only effect, or another doubt; inactive = no such curve, though single readings can be large; an effect the other way counts as inactive or inconclusive. Potency is the fitted concentration of half-maximal effect.

SMILES	HP1b chromo inh	JMJD2A Tudor	BAZ2B block	VDR inhibitor	PLK1 PBD block	L3MBTL1 inh
COc1cc(/C=N\NC(=O)CC#N)ccc1OC/C=C/c1ccccc1	33%	79µM*	56µM*	15%	-4%	x
Oc1ccc(C=NNc2ccccn2)c(O)c1	13%	20µM*	x	10%	1%	x
Cc1cc(/C=c2\sc3nc4ccccc4n3c2=O)c(C)n1-c1ccc(C(=O)O)cc1	-17%	-23%	u	-3%	21µM*	-9%
Cc1cc(OC(=O)c2c(F)cc(F)cc2F)nc(C)n1	56%	-6%	-13%	10%	21µM*	9%
Cc1ccc(C(=O)N[C@@H](C)CN2C3=NC[C@H](C(C)C)N3C[C@H]2Cc2ccc(O)cc2)cc1Br	-8%	79µM*	-35%	-28%	27µM*	-12%
c1ccc(-c2nc(NCc3ccco3)c3oc4ccccc4c3n2)cc1	9%	89µM*	u	-1%	3%	4%
Cn1nc(CC#N)c2c(=N)n(N)cnc21	2%	32µM*	x	-6%	-4%	x
CC(NCc1cccc(S(=O)(=O)N(C)C)c1)c1ccc(F)cc1 (stereo unspecified)	-32%	22µM*	50µM*	-19%	-1%	5%
C(=N\Nc1ccccn1)/c1c[nH]c2ccccc12	-4%	u	32µM*	-8%	5%	-23%
CCOC(=O)c1c(NC(=O)CSc2nnc(-c3ccccc3)o2)sc(C(C)=O)c1C	16%	-18%	-10%	39%	15%	x
Cc1ccc([N+](=O)[O-])cc1N=C(c1ccc([N+](=O)[O-])cc1)N1CCOCC1	u	79µM*	u	-30%	0%	-8%
O=C1NN(c2cccc(Br)c2)C(=O)/C1=C\c1ccc(O)cc1	2%	-25%	-36%	u	24µM*	x
COc1ccc(C(=O)Oc2cccc3cccnc23)cc1[N+](=O)[O-]	18%	u	14µM*	-5%	-11%	u
O=C(N/N=C/c1cc2c(c([N+](=O)[O-])c1)OCO2)c1ccncc1	45%	-10%	1%	-5%	-22%	-17%
S=c1[nH]nc(COc2ccccc2)n1/N=C/c1ccccn1	-13%	4µM*	13%	-9%	0%	4%
CCOc1ccc(C(=S)NC2CCCCC2)cc1OCC	u	79µM*	u	40µM*	6µM*	x
O=C1NC(=Nc2ccccc2)S/C1=C\C=C\c1ccco1	u	50µM*	25µM*	u	u	3.2µM*
Cc1cc(S(=O)(=O)N(Cc2ccccc2)Cc2ccc(N(C)C)cc2)ccc1-n1cnnn1	-23%	40µM*	-33%	6%	-6%	10%[11.4 µM]
Cc1cc(C)c(S(=O)(=O)NCCSCc2ccco2)c(C)c1	8%	u	u	u	-23%	u
CCc1ccc(CNC(=O)c2cnc3sc(N(CC)CC)nn3c2=O)cc1	-1%	-11%	-3%	3%	x	x
CC(C)C[C@H](NC(=O)c1nc[nH]c1C(=O)NCCCCCN)C(=O)OCc1ccccc1	13%	79µM*	x	5%	-4%	-2%
Nc1nc2n(n1)C(c1ccc(F)cc1)CC(c1ccc(F)cc1)N2 (stereo unspecified)	50%	-9%	-2%	4%	-1%	-2%
Cc1cc(NC(=O)c2cc(-c3ccccn3)nc3ccc(Br)cc23)no1	33%	-12%	71µM*	2%	-15%	x
COc1cc2ccccc2cc1C(=O)OCc1nc2ccsc2c(=O)[nH]1	31%	-10%	-4%	12%	-2%	4%
O=C(C=Cc1ccccn1)c1ccccc1O	2%[57 µM]	-21%	x	56µM*	21µM*	x
SMILES	HP1b chromo inh	JMJD2A Tudor	BAZ2B block	VDR inhibitor	PLK1 PBD block	L3MBTL1 inh
COc1cc(NC(=O)c2ccc3c(SCC(=O)O)c4c(nc3c2)CCCC4)cc(OC)c1OC	26%	-29%	-25%	-9%	-10%	x
CCOC(=O)NN1C(=O)c2ccccc2NC1c1ccccc1F (stereo unspecified)	22%	1%	0%	-7%	-9%	x
COc1ccc(N2CCN(S(=O)(=O)c3cccc4nsnc34)CC2)cc1	-37%	56µM*	u	-1%	-2%	x
COc1ccc(C2Nc3ccccc3C(=O)N2Cc2ccco2)cc1COc1ccc(N)cc1 (stereo unspecified)	x	22µM*	x	x	x	x
CC(C)=C[C@H]1C[C@H](C)[C@H]2CC[C@H](C)c3c(O[C@@H]4OC[C@@H](O)[C@H](O)C4O)c(O)c(C)c1c32 (stereo partly specified)	-18%	u	x	-8%	-12%	-4%
CC(/C=N/n1c(-c2ccncc2)n[nH]c1=S)=C\c1ccco1	-5%	5µM*	u	-12%	-24%	x
O=C(O)c1ccc(N=N/C(=N\Nc2ccc(C(=O)O)cc2)c2ccccc2)cc1	u	50µM*	28µM*	-7%	-16%	u
CCN1c2ccccc2-n2cccc2C12CCN(C(=O)Nc1ccccc1Br)CC2	-2%[57 µM]	u	u	7%	x	x
Oc1ccc(N2CCN(C(c3ccccn3)c3nnnn3C3CCCC3)CC2)cc1 (stereo unspecified)	u	25µM*	-11%	-2%	-5%	-5%
Cc1ccccc1Nc1c(-c2ccc(Cl)s2)nc2cccc(C)n12	4%	-21%	-24%	-13%	x	x
COc1ccc(N(C)S(=O)(=O)c2cccc(C(=O)OCC(=O)Nc3cc(C)ccc3OC)c2)cc1	x	x	x	x	-5%	x
CCOc1ccc(CNC(=O)CCS(=O)(=O)c2cc3c(cc2Cl)NC(=O)CO3)cc1OC	47%	5%	3%	10%	x	x
Cc1ccccc1OCC(=O)Nc1ccccc1OCc1cc(=O)n2ccccc2n1	32%[57 µM]	1%	8%	17%	x	x
CCCCOc1ccc(-c2n[nH]c(=S)n2Cc2ccccc2)cc1	2%	-22%	-1%	3%	-7%	x
O=C(CCN1C(=O)/C(=C/C=C/c2ccccc2)SC1=S)Nc1nccs1	2%	-12%	-4%	11%	-11%	-2%
O=C(O)CSc1nnc(-c2cccc(S(=O)(=O)N3CCOCC3)c2)n1-c1ccc(F)cc1	46%	-5%	x	-7%	-3%	2%
COc1ccccc1CNC(=O)C(C)Sc1ccc(C)cc1 (stereo unspecified)	-6%	-27%	16%	-24%	21µM*	8%
CCCCCCN1C[C@H](O)[C@@H](n2cc(-c3ccc(F)cc3)nn2)C[C@@H]1c1ccccc1	x	x	x	x	7%	x
